Common to all, as to experiment: DAPPL (digital affinity profiling via proximity ligation, sequencing); 10 mM Tris-HCl pH 7.5, 50 mM NaCl, 1 mM DTT, 4% glycerol, room temperature, 30 min; GST-TFs on glutathione beads, 16-mer random dsDNA library, 0.1% formaldehyde crosslink after washing; high values mean tight binding
For experiment [1], the target named is T1, FEV (Homo sapiens, UniProt Q99581 1-238).
T1 sequence: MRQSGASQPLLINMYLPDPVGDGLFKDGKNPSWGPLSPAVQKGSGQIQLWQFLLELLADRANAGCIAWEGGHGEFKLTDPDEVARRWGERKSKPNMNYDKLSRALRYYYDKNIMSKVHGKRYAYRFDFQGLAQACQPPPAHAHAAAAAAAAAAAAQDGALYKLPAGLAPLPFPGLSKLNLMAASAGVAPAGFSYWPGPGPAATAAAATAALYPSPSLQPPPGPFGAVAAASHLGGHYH
The conditions noted are these: protein: recombinant; tags: N-terminal GST; dsDNA, one strand shown. In a few lines:
(§1)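 A tag-only sample was pooled with DNA-barcoded human transcription factors that had been expressed in yeast as GST fusions and captured on glutathione beads. The pools were incubated for 30 min at room temperature with 200 nmole of a random double-stranded 16-mer DNA library in Tris/NaCl/DTT/glycerol buffer, then washed, crosslinked with 0.1% formaldehyde, proximity-ligated (BsaI/T4 ligase, 1 h, 37 °C), PCR-amplified and sequenced on an Illumina NextSeq500. Binding signal is each hexamer's read frequency for a factor divided by its frequency for the tag-only sample.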

Experiment [2] deals with ETV5 (Homo sapiens, UniProt P41161 1-510). The settings on record: protein: recombinant; tags: N-terminal GST; dsDNA, one strand shown. The essentials:
as §1

In experiment [3] the target is HSF1 (Homo sapiens, UniProt Q00613 1-529). The conditions noted are these: protein: recombinant; tags: N-terminal GST; chain copies: 3; dsDNA, one strand shown. In a few lines:
as §1

Experiment [4] has as its target T2, SPIC (Homo sapiens, UniProt Q8N5J4 1-248).
T2 sequence: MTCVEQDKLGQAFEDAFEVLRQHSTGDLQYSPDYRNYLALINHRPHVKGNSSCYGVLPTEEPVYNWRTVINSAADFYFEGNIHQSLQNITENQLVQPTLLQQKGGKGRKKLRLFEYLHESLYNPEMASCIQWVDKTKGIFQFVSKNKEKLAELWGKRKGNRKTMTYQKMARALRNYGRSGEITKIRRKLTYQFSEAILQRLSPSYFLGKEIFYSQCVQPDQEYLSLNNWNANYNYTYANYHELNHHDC
The conditions noted are these: protein: recombinant; tags: N-terminal GST; dsDNA, one strand shown. In a few lines:
as §1

The target in experiment [5] is ELF4 (Homo sapiens, UniProt Q99607 1-663). The conditions noted are these: protein: recombinant; tags: N-terminal GST; dsDNA, one strand shown. In a few lines:
as §1

Experiment [6] deals with T3, ELK4 (Homo sapiens, UniProt P28324-2 1-405).
T3 sequence: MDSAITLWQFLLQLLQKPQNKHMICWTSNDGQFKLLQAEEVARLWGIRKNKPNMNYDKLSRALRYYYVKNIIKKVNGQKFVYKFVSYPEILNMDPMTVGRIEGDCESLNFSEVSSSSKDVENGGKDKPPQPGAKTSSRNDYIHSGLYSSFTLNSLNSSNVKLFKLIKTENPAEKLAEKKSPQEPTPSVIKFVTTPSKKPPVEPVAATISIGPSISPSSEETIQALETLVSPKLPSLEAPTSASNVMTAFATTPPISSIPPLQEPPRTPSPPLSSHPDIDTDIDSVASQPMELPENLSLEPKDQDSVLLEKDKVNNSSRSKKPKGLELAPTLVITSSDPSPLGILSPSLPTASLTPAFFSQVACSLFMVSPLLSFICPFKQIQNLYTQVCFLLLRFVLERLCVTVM
The settings on record: protein: recombinant; tags: N-terminal GST; dsDNA, one strand shown. The essentials:
as §1

Experiment [7] concerns the target T4, ETV2 (Homo sapiens, UniProt O00321 1-342).
T4 sequence: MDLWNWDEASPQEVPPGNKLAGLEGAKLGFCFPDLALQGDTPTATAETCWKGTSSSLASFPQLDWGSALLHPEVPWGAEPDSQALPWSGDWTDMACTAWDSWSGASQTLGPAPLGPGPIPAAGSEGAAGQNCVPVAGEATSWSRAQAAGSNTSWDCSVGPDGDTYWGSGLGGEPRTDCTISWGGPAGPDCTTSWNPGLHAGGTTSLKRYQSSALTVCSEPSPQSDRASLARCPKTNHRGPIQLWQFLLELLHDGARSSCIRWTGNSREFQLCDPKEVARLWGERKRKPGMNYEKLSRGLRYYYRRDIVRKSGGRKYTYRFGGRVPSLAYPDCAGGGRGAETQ
The settings on record: protein: recombinant; tags: N-terminal GST; dsDNA, one strand shown. In a few lines: as §1

Experiment [8] addresses T5, ELF3 (Homo sapiens, UniProt P78545 1-371).
T5 sequence: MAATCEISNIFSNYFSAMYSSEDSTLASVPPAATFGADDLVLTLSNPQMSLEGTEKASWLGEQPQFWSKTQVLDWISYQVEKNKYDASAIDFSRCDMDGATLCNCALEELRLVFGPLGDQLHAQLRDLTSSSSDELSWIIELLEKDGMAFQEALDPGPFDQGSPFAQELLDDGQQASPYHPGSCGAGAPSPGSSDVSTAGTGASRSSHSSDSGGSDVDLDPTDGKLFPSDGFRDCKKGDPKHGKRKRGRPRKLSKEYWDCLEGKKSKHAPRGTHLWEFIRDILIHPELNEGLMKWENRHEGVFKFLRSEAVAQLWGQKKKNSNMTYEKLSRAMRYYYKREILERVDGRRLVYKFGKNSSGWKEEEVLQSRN
The conditions noted are these: protein: recombinant; tags: N-terminal GST; dsDNA, one strand shown. The essentials:
as §1

Experiment [9] concerns the target CRX (Homo sapiens, UniProt O43186 1-299). The settings on record: protein: recombinant; tags: N-terminal GST; dsDNA, one strand shown. The essentials:
as §1

Experiment [10] deals with ETV1 (Homo sapiens, UniProt P50549 1-477). The conditions noted are these: protein: recombinant; tags: N-terminal GST; dsDNA, one strand shown. In a few lines:
as §1

The target in experiment [11] is T6, ERF (Homo sapiens, UniProt P50548 1-548).
T6 sequence: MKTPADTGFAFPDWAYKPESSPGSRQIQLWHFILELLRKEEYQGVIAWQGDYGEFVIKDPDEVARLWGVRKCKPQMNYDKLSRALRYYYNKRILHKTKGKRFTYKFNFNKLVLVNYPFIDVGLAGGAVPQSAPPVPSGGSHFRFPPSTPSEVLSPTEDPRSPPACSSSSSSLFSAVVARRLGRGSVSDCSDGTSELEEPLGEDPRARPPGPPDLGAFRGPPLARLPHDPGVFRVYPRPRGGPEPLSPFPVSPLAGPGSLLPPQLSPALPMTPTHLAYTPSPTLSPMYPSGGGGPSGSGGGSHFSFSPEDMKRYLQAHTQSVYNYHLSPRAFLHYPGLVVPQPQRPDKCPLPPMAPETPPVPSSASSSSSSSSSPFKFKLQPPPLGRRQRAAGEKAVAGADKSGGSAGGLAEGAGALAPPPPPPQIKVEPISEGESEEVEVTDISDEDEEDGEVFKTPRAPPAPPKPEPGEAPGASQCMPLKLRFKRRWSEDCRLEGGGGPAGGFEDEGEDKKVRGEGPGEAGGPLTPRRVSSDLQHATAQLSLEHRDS
The settings on record: protein: recombinant; tags: N-terminal GST; dsDNA, one strand shown. In a few lines: as §1

The target of experiment [12] is T7, ETV3L (Homo sapiens, UniProt Q6ZN32 1-361).
T7 sequence: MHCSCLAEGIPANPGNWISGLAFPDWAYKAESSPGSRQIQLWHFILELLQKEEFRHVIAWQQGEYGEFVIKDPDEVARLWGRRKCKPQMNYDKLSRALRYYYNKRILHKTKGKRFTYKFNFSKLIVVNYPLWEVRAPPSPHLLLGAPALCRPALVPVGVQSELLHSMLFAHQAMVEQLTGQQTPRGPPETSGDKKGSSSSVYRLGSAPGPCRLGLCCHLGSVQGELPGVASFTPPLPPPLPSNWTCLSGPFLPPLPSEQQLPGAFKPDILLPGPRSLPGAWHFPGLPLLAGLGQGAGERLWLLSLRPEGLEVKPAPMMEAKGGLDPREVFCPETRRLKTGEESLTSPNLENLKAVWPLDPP
The settings on record: protein: recombinant; tags: N-terminal GST; dsDNA, one strand shown. The essentials:
as §1

Experiment [13] concerns the target T8, ETS2 (Homo sapiens, UniProt P15036 1-469).
T8 sequence: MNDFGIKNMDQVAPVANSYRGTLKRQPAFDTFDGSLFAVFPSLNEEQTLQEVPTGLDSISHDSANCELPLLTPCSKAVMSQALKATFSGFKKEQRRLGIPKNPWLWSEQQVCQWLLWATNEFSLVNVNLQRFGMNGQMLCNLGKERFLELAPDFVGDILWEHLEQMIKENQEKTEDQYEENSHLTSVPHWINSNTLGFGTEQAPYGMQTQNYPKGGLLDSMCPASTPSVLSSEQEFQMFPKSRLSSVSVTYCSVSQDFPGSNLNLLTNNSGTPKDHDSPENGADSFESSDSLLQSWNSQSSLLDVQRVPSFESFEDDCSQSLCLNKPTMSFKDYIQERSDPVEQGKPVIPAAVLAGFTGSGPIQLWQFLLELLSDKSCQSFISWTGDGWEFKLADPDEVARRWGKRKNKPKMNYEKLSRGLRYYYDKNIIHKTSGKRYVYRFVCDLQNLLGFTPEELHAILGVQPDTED
The settings on record: protein: recombinant; tags: N-terminal GST; dsDNA, one strand shown. The essentials: as §1

The target in experiment [14] is T9, SPDEF (Homo sapiens, UniProt O95238 1-335).
T9 sequence: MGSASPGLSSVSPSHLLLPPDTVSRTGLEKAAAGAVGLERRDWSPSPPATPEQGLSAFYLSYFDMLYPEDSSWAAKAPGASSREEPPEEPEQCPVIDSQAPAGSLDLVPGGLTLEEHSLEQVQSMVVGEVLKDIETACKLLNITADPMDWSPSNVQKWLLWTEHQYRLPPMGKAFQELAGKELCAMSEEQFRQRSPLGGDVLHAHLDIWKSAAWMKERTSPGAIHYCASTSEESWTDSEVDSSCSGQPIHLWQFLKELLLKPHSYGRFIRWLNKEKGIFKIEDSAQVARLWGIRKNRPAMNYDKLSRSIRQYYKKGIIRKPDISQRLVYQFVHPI
The conditions noted are these: protein: recombinant; tags: N-terminal GST; dsDNA, one strand shown. In a few lines: as §1

Experiment [15] has as its target T10, ETV7 (Homo sapiens, UniProt Q9Y603 1-341).
T10 sequence: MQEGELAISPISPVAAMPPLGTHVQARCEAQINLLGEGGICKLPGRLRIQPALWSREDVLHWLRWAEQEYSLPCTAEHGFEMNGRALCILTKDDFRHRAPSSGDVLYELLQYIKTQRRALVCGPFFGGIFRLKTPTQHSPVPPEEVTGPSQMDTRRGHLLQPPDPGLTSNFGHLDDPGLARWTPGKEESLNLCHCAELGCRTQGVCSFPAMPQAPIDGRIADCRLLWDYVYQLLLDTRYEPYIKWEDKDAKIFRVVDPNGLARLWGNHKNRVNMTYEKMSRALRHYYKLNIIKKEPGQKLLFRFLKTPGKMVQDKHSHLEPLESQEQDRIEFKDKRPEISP
The settings on record: protein: recombinant; tags: N-terminal GST; dsDNA, one strand shown. The essentials:
as §1

The target of experiment [16] is T11, ELF5 (Homo sapiens, UniProt Q9UKW6-2 1-255).
T11 sequence: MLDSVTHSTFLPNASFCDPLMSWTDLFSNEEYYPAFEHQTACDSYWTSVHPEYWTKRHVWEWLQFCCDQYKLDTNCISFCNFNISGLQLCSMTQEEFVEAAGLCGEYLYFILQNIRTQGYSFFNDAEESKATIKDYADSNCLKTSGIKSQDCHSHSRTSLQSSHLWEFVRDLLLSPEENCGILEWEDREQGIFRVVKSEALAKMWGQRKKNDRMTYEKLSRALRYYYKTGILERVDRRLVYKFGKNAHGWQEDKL
The settings on record: protein: recombinant; tags: N-terminal GST; dsDNA, one strand shown. The essentials: as §1

In experiment [17] the target is T12, ETV3 (Homo sapiens, UniProt P41162-2 1-143).
T12 sequence: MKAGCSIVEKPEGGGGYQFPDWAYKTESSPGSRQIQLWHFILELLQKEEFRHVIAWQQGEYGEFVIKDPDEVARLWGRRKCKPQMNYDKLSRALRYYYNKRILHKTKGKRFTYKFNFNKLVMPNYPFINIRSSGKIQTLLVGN
The settings on record: protein: recombinant; tags: N-terminal GST; dsDNA, one strand shown. The essentials: as §1

The target in experiment [18] is ETV6 (Homo sapiens, UniProt P41212 1-452). The settings on record: protein: recombinant; tags: N-terminal GST; dsDNA, one strand shown. In a few lines: as §1
Chain of ETV6 (P41212 whole entry): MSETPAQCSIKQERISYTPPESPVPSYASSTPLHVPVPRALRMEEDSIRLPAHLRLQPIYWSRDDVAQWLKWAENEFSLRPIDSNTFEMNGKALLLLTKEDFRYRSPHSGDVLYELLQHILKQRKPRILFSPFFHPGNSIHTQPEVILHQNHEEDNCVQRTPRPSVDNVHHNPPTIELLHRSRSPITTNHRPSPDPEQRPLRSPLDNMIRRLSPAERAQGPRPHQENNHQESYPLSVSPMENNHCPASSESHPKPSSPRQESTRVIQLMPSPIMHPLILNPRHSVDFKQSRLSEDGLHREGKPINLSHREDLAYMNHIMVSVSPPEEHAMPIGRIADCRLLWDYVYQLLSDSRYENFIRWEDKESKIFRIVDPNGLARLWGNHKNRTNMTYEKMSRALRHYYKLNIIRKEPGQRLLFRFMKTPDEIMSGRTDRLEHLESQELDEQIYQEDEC

Chain of CRX (O43186 whole entry): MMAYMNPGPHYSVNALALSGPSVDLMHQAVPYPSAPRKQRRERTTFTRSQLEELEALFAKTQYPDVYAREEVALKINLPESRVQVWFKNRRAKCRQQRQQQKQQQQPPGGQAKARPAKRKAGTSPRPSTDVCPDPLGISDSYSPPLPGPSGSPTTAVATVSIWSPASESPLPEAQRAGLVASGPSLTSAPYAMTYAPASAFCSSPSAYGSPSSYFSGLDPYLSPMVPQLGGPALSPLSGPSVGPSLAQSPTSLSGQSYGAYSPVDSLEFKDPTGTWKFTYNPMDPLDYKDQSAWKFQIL
Chain of ELF4 (Q99607 whole entry): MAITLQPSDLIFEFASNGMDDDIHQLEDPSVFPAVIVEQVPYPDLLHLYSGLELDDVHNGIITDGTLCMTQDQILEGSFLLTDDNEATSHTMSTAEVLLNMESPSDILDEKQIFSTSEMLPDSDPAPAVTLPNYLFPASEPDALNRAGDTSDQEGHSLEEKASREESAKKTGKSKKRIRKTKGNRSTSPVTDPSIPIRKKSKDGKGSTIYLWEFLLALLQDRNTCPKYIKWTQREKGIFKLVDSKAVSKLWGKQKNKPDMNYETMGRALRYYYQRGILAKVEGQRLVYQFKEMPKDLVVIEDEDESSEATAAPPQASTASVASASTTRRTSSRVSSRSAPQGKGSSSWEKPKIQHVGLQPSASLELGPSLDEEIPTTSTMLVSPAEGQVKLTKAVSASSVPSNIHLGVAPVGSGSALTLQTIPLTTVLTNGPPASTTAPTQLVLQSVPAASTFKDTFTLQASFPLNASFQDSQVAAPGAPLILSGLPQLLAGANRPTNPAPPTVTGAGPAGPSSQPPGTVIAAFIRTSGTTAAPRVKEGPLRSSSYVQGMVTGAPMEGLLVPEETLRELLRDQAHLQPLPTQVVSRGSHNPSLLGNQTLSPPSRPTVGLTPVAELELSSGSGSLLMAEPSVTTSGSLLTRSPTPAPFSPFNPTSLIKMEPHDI
Chain of ETV1 (P50549 whole entry): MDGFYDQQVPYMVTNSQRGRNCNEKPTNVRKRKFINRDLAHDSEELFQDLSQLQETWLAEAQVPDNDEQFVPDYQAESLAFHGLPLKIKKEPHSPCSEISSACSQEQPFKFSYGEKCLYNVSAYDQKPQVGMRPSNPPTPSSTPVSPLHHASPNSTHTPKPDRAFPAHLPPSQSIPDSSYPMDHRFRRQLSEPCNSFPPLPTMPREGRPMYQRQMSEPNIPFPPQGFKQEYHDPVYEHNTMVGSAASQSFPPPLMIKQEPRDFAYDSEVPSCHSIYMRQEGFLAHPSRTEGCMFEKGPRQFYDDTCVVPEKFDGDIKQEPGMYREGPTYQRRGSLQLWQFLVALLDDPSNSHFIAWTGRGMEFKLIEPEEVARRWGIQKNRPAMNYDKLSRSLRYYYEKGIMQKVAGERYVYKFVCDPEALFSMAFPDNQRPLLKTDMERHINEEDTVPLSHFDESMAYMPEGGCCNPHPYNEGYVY
Chain of ETV5 (P41161 whole entry): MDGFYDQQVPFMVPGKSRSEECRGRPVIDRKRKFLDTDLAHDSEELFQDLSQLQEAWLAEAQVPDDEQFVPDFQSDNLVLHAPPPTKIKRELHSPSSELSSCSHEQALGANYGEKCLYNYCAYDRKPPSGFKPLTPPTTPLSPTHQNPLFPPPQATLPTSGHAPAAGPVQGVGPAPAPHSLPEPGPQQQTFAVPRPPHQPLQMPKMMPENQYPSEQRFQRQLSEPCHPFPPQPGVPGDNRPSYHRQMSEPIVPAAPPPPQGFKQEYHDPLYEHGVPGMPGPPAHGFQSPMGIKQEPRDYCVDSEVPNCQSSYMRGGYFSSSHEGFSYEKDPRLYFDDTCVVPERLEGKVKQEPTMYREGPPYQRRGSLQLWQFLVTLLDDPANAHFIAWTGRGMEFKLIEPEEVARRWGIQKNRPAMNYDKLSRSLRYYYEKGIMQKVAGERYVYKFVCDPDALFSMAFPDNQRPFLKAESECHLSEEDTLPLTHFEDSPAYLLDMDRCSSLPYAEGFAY
Chain of HSF1 (Q00613 whole entry): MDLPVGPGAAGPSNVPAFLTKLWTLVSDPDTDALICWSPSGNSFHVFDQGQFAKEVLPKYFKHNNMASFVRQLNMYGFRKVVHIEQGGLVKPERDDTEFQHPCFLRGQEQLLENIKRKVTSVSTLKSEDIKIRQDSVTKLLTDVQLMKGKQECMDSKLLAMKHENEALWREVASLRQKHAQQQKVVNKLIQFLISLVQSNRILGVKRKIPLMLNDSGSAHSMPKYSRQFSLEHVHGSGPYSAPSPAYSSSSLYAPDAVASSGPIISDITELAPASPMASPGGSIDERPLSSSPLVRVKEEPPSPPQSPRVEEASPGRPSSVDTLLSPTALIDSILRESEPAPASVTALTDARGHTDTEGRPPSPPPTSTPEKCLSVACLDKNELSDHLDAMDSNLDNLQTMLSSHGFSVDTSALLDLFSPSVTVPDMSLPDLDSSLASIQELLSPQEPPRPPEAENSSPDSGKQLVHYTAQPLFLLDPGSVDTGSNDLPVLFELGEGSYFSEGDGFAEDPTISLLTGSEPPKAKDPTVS

On to TAAGAT, for which the binding signal in experiment [1] was 1.15 fold enrichment (6-mer frequency, TF over GST control); in [2] it was 1.13 fold enrichment (6-mer frequency, TF over GST control); in [3], 1.76 fold enrichment (6-mer frequency, TF over GST control); in experiment [4] it was 1.25 fold enrichment (6-mer frequency, TF over GST control); in experiment [5] it was 1.21 fold enrichment (6-mer frequency, TF over GST control); in [6], 1.29 fold enrichment (6-mer frequency, TF over GST control). In addition, the binding signal was 1.31 fold enrichment (6-mer frequency, TF over GST control) in [7]; 1.3 fold enrichment (6-mer frequency, TF over GST control) in experiment [8]; 2.49 fold enrichment (6-mer frequency, TF over GST control) in [9]; 1.28 fold enrichment (6-mer frequency, TF over GST control) in [10]; 1.3 fold enrichment (6-mer frequency, TF over GST control) in [11]; 1.12 fold enrichment (6-mer frequency, TF over GST control) in experiment [12]. The binding signal in experiment [13] was 1.19 fold enrichment (6-mer frequency, TF over GST control); in experiment [14], 1.31 fold enrichment (6-mer frequency, TF over GST control); in experiment [15], 1.19 fold enrichment (6-mer frequency, TF over GST control); in experiment [16], 1.11 fold enrichment (6-mer frequency, TF over GST control); in experiment [17] it was 1.2 fold enrichment (6-mer frequency, TF over GST control); in [18] it was 1.28 fold enrichment (6-mer frequency, TF over GST control).

Source of the values: PMC7862700, “An all-to-all approach to the identification of sequence-specific readers for epigenetic DNA modifications on cytosine”.
